Screening results: PubChem, National Center for Advancing Translational Sciences (NCATS)
p53null 39C tox – selectivity test: cytotoxicity in p53 null cells, nonpermissive temperature. Potency, µM (series often up to 46.1 µM), for inactives: top-dose activity, negative = cell killing, hits mostly cytotoxic. H1299 p53-null (neo) cells, 39C, ATPlite viability, 24 h. 55,000 tested, 0.97% active;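 further: 0% = DMSO only and -100% = full killing by 100 µM tamoxifen; nearly all actives have a fitted effect of over 50% in size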
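ATP-luminescence viability readout (ATPlite, 20 min RT) after 24 hr compound treatment at 39C of H1299-neo or H1299-p53A138V cells; titration up to 46 uM; normalized to DMSO and 100 uM tamoxifen; Hill-fit AC50.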
mTORC1 inh – mTORC1 pathway inhibition measured by phospho-rpS6 | Tsc2-/- p53-/- MEF, phospho-rpS6 immunofluorescence/PI, 24 h | Potency, µM (doses to about 38.3 µM), for inactives: top-dose activity change, negative = inhibition, usual class: inhibitors | 44,000 tested, 0.78% active | AID 493208;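 further: plate controls were DMSO for no effect and rapamycin for full effect; nearly all actives have a fitted effect of over 50% in size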
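Read-out: phospho-S6 Alexa-488 intensity over PI intensity per well, scored as % active cells using thresholds from rapamycin (7.5 nM) and DMSO controls. Tsc2-/-, p53-/- MEFs exposed to compound for 24 h; PI cell count recorded as viability.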
OvCa metastasis – blocks SKOV3ip1 adhesion and invasion in omental model | SKOV3ip1-GFP adhesion/invasion on 3D omental model, fluorescence | Potency, µM (series often up to 45.8 µM), inactives show at the top dose activity change, negative = inhibition, usual class: inhibitors | 46,000 tested, 0.1% active | AID 1963576;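 further: plate controls were DMSO wells for no effect and tomatine positive control wells for full effect; nearly all actives have a fitted effect of over 65% in size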
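Adhesion/invasion was scored as fixed GFP-labeled SKOV3ip1 cell counts (488/509 nm), normalized to DMSO and tomatine controls. Cancer cells in serum-free medium, with four compound doses (0.36-46 umol/L), sat 2 hr at RT then 16 hr at 37 C on a 48 hr fibroblast/mesothelial/ECM culture.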
p53null 32C kill – kills p53 null cells at the permissive temperature; H1299-neo p53 null cells, ATP luminescence, 24 h, 32C; Potency, µM (titrated, usually from 46.1 µM), for the others: at the highest dose activity change, negative = cytotoxicity, usual class: cytotoxic; 55,000 tested, 0.62% active;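 further: 0% = DMSO only and -100% = full killing by 100 µM tamoxifen; nearly all actives have a fitted effect of over 55% in size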
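H1299-neo, 600 cells/well; overnight 37C; cpd up to 46 uM, 24 h at 32C; ATPlite luminescence after 20 min RT; normalized to DMSO (0%) and tamoxifen 100 uM (100% kill); Hill-fit AC50.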
S16 F2sN tox – toxic to S16 Pmp22-F2sN Schwann cells | S16 Pmp22-F2sN Schwann cells viability, CellTiter-Glo, 24 h | Potency, µM (titrated, usually from 57.5 µM), for the others: at the highest dose activity change, negative = cytotoxicity, actives largely listed as cytotoxic | 43,000 tested, 0.48% active | AID 1508642; further: nearly all actives have a fitted effect of over 65% in size
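Used to flag compounds lowering reporter output through toxicity, this quantitative HTS measures ATP-based CellTiter-Glo luminescence in S16 Pmp22-F2sN Schwann cells after 24 h compound exposure at 37C.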
PMP22 txn – modulators of PMP22 gene transcription in S16 Schwann cells; S16 Pmp22-F2sN Schwann cells (luciferase reporters placed in the Pmp22 gene), FLuc/NLuc coincidence luminescence, 24 h; Potency, µM (series often up to 57.5 µM), for the others: top-dose activity change, negative = inhibition, usual class: inhibitors; 43,000 tested, 2% active; active means clear falling dose curves in both reporters; inconclusive means both reporters move, but less clearly or upward; inactive means either reporter flat; the % is the NLuc reporter signal
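Transcriptional readout in edited S16(c9) cells: two luciferases reported from the Pmp22 locus, measured in turn after 24 h compound incubation.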
An asterisk follows results filed as active; i = inactive; ? = inconclusive; · = not tested or not shown; [ ] = dose if it differs, or a comment. In the library only some 3.1% were active in any assay of this set; here they are far more common. Unless noted, the call rests on the fitted dose curve; in most records, active means well fitted curve in the direction sought with a large enough effect; inconclusive means small, poorly fitted or top-dose-only effect, or another doubt; inactive means no such curve, though single readings can be large; an effect the other way counts as inactive or inconclusive. Unless noted, on the % scale 0 is the no-effect control and ±100 the full control effect; potency means the concentration at half of the fitted maximal effect.

SMILES | p53null 39C tox | mTORC1 inh | OvCa metastasis | p53null 32C kill | S16 F2sN tox | PMP22 txn
CCS(=O)(=O)c1oc(-c2ccc(F)cc2)nc1S(=O)(=O)c1ccc(Br)cc1 | ? | 2.6µM* | ? | 49% | 2.8µM* | 3µM*
Cc1csc2nc(-c3cccc(NC(=O)c4ccccc4F)c3)cn12 | 11µM* | 1% | i | ? | ? | ?
CCN1C(=O)c2ccccc2S(=O)c2ccc(C(=O)N3CCN(c4cccc(C)c4)C(C)C3)cc21 (stereo unspecified) | -1% | 2% | i | -7% | ? | ?
COc1cc(NC(=O)CSc2nc(-c3ccc(C(C)C)cc3)no2)cc(OC)c1 | -20% | -14% | -5% | -30% | -1% | 9.1µM*
NC(=O)NN=Cc1ccc([N+](=O)[O-])o1 | · | · | 12% | · | · | ·
Cc1ccc(Nc2ncnc3c2nc2n3CCCC2)c(Br)c1 | 11µM* | -1% | -6% | ? | -5% | -4%
O=C(Nc1cccc(C(F)(F)F)c1)Nc1cc(S(=O)(=O)NC2CC2)ccc1-c1ccsc1 | · | · | -15% | · | · | ·
COc1ccccc1-c1cccc(-c2c(O)c3cc(C#N)c(Cl)cc3[nH]c2=O)c1 | · | · | 6%[92.2 µM] | · | · | ·
Cc1c(Cl)cccc1NC(=O)Cn1cc(C(=O)C2CCCCC2)c2ccccc21 | ? | -23% | ? | 14% | ? | 10µM*
O=C1CC(c2ccccc2)Cc2[nH]c(=O)c(-c3nc(-c4ccc(Cl)c(Cl)c4)cs3)cc21 (stereo unspecified) | -10% | -2% | -6% | 20% | ? | -7%
COc1cc2c(cc1Cc1cccc(Cl)c1F)c(=O)c(C(=O)O)cn2[C@H](CO)C(C)C | · | · | -13% | · | · | ·
CN(C)c1ccc(C2C=C(c3ccccc3)Nc3nnnn32)cc1 (stereo unspecified) | 7.9µM* | ? | 5% | ? | -2% | ?
CCc1ccc(-n2c(SCc3ccccc3Cl)nc3[nH]ncc3c2=O)cc1 | 18µM* | -9% | ? | ? | ? | ?
CC[C@@H]1C(=O)N(C)c2cnc(Nc3ccc(C(=O)NC4CCN(C)CC4)cc3OC)nc2N1C1CCCC1 | · | · | -17% | · | · | ·
CC(=O)N1c2ccc(S(=O)(=O)NCC3CCC(C(=O)Nc4ccccc4C)CC3)cc2CC1C (stereo unspecified) | -9% | -26% | 10% | -3% | -8% | -27%
CCc1ccc(NC(=O)c2cc3ccccn3n2)cc1 | 7.9µM* | -12% | i | 10µM* | -18% | 3%
Cc1ccccc1Nc1c(-c2ccc(N3CCOCC3)cc2)nc2cccc(C)n12 | ? | 1% | -23% | ? | -11% | -25%
O=C(Cc1ccccc1)Nc1sc2c(c1C(=O)Nc1ccccc1)CCCCC2 | -18% | ? | 1% | -7% | -12% | ?
CCC(=O)NC(c1ccccc1OC)c1ccc2cccnc2c1O (stereo unspecified) | ? | · | · | 2% | · | ·
O=C(COc1ccc(F)cc1)NCCc1nc2ccccc2[nH]1 | -12% | -12% | 3% | 14% | -1% | -5%
Cc1c(-c2ccc(O)cc2)n(Cc2ccc(OCCN3CCCCCC3)cc2)c2ccc(O)cc12 | · | · | 2% | · | · | ·
